# Experimental data taken from PMC5540273 (PLoS ONE, 2017).
# System: ZAK
# Conditions: concentration: 1 μM, replicates: in singlicate; n = 1
# 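Note: KINOMEscan kinase panel screen.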
row,SMILES,%Inh [%]
1,CCn1c(-c2nonc2N)nc2c(C#CC(C)(C)O)ncc(OCCCCN)c21.O=C(O)C(F)(F)F.O=C(O)C(F)(F)F [GSK507274],36
2,COc1cc2c(cc1OCCN1CCNCC1)ncc1c3ccc(C#N)cc3[nH]c21,8
3,COc1cccc(C(=O)Nc2cccc(Oc3ccc4nc(NC(=O)C5CC5)cn4n3)c2)c1,62
4,FC(F)(F)c1ccc(/C=C/c2cncnc2Nc2ccc3[nH]c(Cc4ccccc4)nc3c2)cc1 [GW709199],0
5,Cc1cccc(Nc2nc(N[C@H]3CCNC3)ncc2C(N)=O)c1.Cl [GSK2197149],0
6,NCCCC(NC(=O)c1cc(Br)c(-c2ccnc3[nH]ccc23)s1)c1ccccc1.O=C(O)C(F)(F)F.O=C(O)C(F)(F)F (centres unmarked) [GSK1287544],59
7,CC(C)(C)c1ccc2nccc(Nc3cccc(O)c3)c2c1 [GW856795],0
8,c1ccc(-c2n[nH]cc2Nc2ccnc3ccccc23)nc1 [GW694077],0
9,COc1cccc(NC(=O)NC2CCN(c3ccnc(Nc4cc(OC)c(OC)c(OC)c4)n3)C2)c1 (centres unmarked) [GSK1379763],0
10,COC(=O)Nc1nc2ccc(Oc3ccc(NC(=O)Nc4cc(C(F)(F)F)ccc4F)cc3)cc2n1C.Cl [GW692089],87
11,COc1cccc(C2=C(Nc3ccc(Cl)c(C(=O)O)c3)C(=O)NC2=O)c1 [SB-390769],0
12,COc1cc(Nc2nccc(-c3c(-c4cccc(NC(=O)c5c(F)cccc5F)c4)nn4ccccc34)n2)cc(OC)c1OC [GSK323521],0
13,Cn1cc(-c2[nH]c3cc(NC(=O)[C@H](N)C4CCCCC4)cc4c3c2C=NNC4=O)cn1,0
14,Nc1ncc(-c2cccnc2)c2scc(-c3ccc4c(c3)CCN4C(=O)Cc3ccccc3)c12 [GSK683281],9
15,CCCCc1nn2ncccc2c1-c1ccnc(Nc2ccc(N3CCN(C)CC3)cc2)n1 [GW684941],51
16,O=C(Nc1n[nH]c2cc(-c3ccoc3)ccc12)C1CC1 [SB-738481],15
17,Cl.c1ccc(-c2ccc3c(Nc4ccc5[nH]ncc5c4)ccnc3c2)nc1 [GW440137],71
18,Cn1cc(-c2ccc3c(c2)CCN3C(=O)Cc2cccc(Cl)c2)c2c(N)ncnc21 [GSK2606590],0
19,COc1cccc(-c2ccc3c(NC(=O)C4CC4)n[nH]c3n2)c1 [SB-710903],0
20,Nc1ncc(-c2ccc3nccc(-c4ccncc4)c3c2)cc1S(=O)(=O)N1CCOCC1 [GSK1627798],0
21,COc1cc(Nc2nccc(N3CCC(NC(=O)Nc4cccc(C(C)=O)c4)C3)n2)cc(OC)c1OC (centres unmarked) [GSK1379753],0
22,COCCOCCOc1cc2ncc3c4ccc(C#N)cc4[nH]c3c2cc1OC,33
23,COc1ccc(Nc2nccc(NCCNC(=O)c3cc4ccccc4s3)n2)cc1 [GSK1379896],0
24,COC(=O)Nc1nc2cc(Oc3ccc(NC(=O)Nc4cc(C(F)(F)F)ccc4F)cn3)ccc2[nH]1.Cl.Cl [GW681170],92
25,O=C(Nc1n[nH]c2nc(-c3ccc(O)cc3)ccc12)C1CC1 [SB-710363],23

# System: ZAP70
# Conditions: concentration: 1 μM, replicates: in singlicate; n = 1
row,SMILES,%Inh [%]
1,Nc1n[nH]c2cnc(-c3ccccc3)cc12 [SB-642124],0
2,CN(c1ccc(NC(=O)Nc2cc(C(F)(F)F)ccc2F)cc1)c1ccnc(Nc2ccc(S(N)(=O)=O)cc2)n1 [GW809893],27
3,CC(C)c1nc(-c2cccc(NS(=O)(=O)c3c(F)cccc3F)c2F)c(-c2ccnc(Nc3ccc(N4CCOCC4)nc3)n2)s1 [GSK2008607],0
4,O=C(Nc1cccc(-c2nn3ncccc3c2-c2ccnc(Nc3ccccc3)n2)c1)c1c(F)cccc1F [GSK198271],0
5,O=C(Nc1ccccc1F)NC1CCN(c2ccnc(Nc3ccc(F)cc3)n2)CC1 [GSK1379800],47
6,Cl.c1ccc(-c2ccc3c(Nc4ccc5[nH]ccc5c4)ccnc3c2)nc1 [GW440138],49
7,COc1ccc(CNC(=O)NC2CCN(c3ccnc(Nc4ccc(F)cc4)n3)CC2)cc1 [GSK1379788],4
8,CN(C)Cc1ccc(-c2ccc3c(Nc4ccc(Oc5ccccn5)cc4)ccnc3c2)o1 [GW567148],0
9,CNC(=O)c1ccccc1Nc1nc(Nc2ccc(N3CCOCC3)cc2)ncc1Cl.Cl [GSK1576028],6
10,CCS(=O)(=O)c1ccc(OC)c(Nc2nccc(-c3c(-c4cccc(NC(=O)c5c(F)cccc5F)c4)nn4ncccc34)n2)c1 [GSK326180],46
11,c1ccc(Oc2ccc(Nc3ccnc4cc(-c5ccc(CNCCN6CCOCC6)o5)ccc34)cc2)nc1 [GW567145],0
12,Cc1ccc(C)c(NC(=O)NC2CCN(c3ccnc(Nc4ccc(F)cc4)n3)C2)c1 (centres unmarked) [GSK1379720],0
13,CCn1c(-c2nonc2N)nc2c(C#CC(C)(C)O)ncc(OCCCCN)c21.O=C(O)C(F)(F)F.O=C(O)C(F)(F)F [GSK507274],0
14,COc1cc2c(cc1OCCN1CCNCC1)ncc1c3ccc(C#N)cc3[nH]c21,28
15,COc1cccc(C(=O)Nc2cccc(Oc3ccc4nc(NC(=O)C5CC5)cn4n3)c2)c1,0
16,FC(F)(F)c1ccc(/C=C/c2cncnc2Nc2ccc3[nH]c(Cc4ccccc4)nc3c2)cc1 [GW709199],9
17,Cc1cccc(Nc2nc(N[C@H]3CCNC3)ncc2C(N)=O)c1.Cl [GSK2197149],0
18,NCCCC(NC(=O)c1cc(Br)c(-c2ccnc3[nH]ccc23)s1)c1ccccc1.O=C(O)C(F)(F)F.O=C(O)C(F)(F)F (centres unmarked) [GSK1287544],0
19,CC(C)(C)c1ccc2nccc(Nc3cccc(O)c3)c2c1 [GW856795],42

row,SMILES,%Inh [%]
1,c1ccc(-c2n[nH]cc2Nc2ccnc3ccccc23)nc1 [GW694077],0
2,COc1cccc(NC(=O)NC2CCN(c3ccnc(Nc4cc(OC)c(OC)c(OC)c4)n3)C2)c1 (centres unmarked) [GSK1379763],0
3,COC(=O)Nc1nc2ccc(Oc3ccc(NC(=O)Nc4cc(C(F)(F)F)ccc4F)cc3)cc2n1C.Cl [GW692089],0
4,COc1cccc(C2=C(Nc3ccc(Cl)c(C(=O)O)c3)C(=O)NC2=O)c1 [SB-390769],5
5,COc1cc(Nc2nccc(-c3c(-c4cccc(NC(=O)c5c(F)cccc5F)c4)nn4ccccc34)n2)cc(OC)c1OC [GSK323521],0
6,Cn1cc(-c2[nH]c3cc(NC(=O)[C@H](N)C4CCCCC4)cc4c3c2C=NNC4=O)cn1,17
7,Nc1ncc(-c2cccnc2)c2scc(-c3ccc4c(c3)CCN4C(=O)Cc3ccccc3)c12 [GSK683281],0
8,CCCCc1nn2ncccc2c1-c1ccnc(Nc2ccc(N3CCN(C)CC3)cc2)n1 [GW684941],0
9,O=C(Nc1n[nH]c2cc(-c3ccoc3)ccc12)C1CC1 [SB-738481],0
10,Cl.c1ccc(-c2ccc3c(Nc4ccc5[nH]ncc5c4)ccnc3c2)nc1 [GW440137],24
11,Cn1cc(-c2ccc3c(c2)CCN3C(=O)Cc2cccc(Cl)c2)c2c(N)ncnc21 [GSK2606590],0
12,COc1cccc(-c2ccc3c(NC(=O)C4CC4)n[nH]c3n2)c1 [SB-710903],48
13,Nc1ncc(-c2ccc3nccc(-c4ccncc4)c3c2)cc1S(=O)(=O)N1CCOCC1 [GSK1627798],0
14,COc1cc(Nc2nccc(N3CCC(NC(=O)Nc4cccc(C(C)=O)c4)C3)n2)cc(OC)c1OC (centres unmarked) [GSK1379753],12
15,COCCOCCOc1cc2ncc3c4ccc(C#N)cc4[nH]c3c2cc1OC,0
16,COc1ccc(Nc2nccc(NCCNC(=O)c3cc4ccccc4s3)n2)cc1 [GSK1379896],0
17,COC(=O)Nc1nc2cc(Oc3ccc(NC(=O)Nc4cc(C(F)(F)F)ccc4F)cn3)ccc2[nH]1.Cl.Cl [GW681170],0
18,O=C(Nc1n[nH]c2nc(-c3ccc(O)cc3)ccc12)C1CC1 [SB-710363],0
